Data on 89 molecules can be found in PubChem BioAssay AID1851 (National Center for Advancing Translational Sciences (NCATS), 2009).

Among all 16,000 compounds or so, about 2,600 (16%) were called active. Inconclusive results (about 20%) are left out. These entries were drawn from the full list. A number with no mark means an inactive call. Calls follow the shape of the dose curve; as a rule, active = well fitted curve in the direction sought with a large enough effect; inconclusive = small, poorly fitted or top-dose-only effect, or effect the other way; inactive = no such curve, though single readings can be large or run the other way. Numbered stars: 1 amine (or outer) side, 2 acyl side, 3 side chain; on linkers, the order of the positions; unused ones are H or OH. Bridge positions count the residues as written; N and C are the ends. Square brackets hold non-standard residues; d marks the D form. Peptide text beside a SMILES is read from it. I, II: the chains in the order shown. Actinocin(9to1) = Cc1c2oc3c(C)ccc(C(=O)[*:1])c3nc-2c(C(=O)[*:2])c(N)c1=O; aThr = C[C@H](O)[C@H](N)C(=O)O; NMeV = CN[C@H](C(=O)O)C(C)C; Sar = CNCC(=O)O
% is scaled to controls: 0 for no effect and ±100 for the full control effect.

Chain of Cytochrome P450 2D6 (Homo sapiens) (P10635 whole entry, looked up): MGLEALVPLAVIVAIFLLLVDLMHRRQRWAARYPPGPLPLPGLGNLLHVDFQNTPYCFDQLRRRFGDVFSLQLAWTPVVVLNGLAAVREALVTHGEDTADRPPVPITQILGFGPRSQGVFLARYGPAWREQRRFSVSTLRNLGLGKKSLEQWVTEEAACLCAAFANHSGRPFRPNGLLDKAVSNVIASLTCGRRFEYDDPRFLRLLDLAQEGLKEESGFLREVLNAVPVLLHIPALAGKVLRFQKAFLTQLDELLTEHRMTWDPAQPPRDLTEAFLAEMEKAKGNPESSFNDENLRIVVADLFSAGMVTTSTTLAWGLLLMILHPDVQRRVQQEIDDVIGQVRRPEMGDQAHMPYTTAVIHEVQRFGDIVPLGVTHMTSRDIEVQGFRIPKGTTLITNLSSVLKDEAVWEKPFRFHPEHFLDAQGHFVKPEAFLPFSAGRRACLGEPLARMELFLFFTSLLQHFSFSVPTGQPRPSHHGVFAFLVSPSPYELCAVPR

The experiment addresses Cytochrome P450 2D6 (Homo sapiens) (UniProt P10635). The experiment can be described thus: Cytochrome panel assay with activity outcomes. To be noted: recombinant CYP, pro-luciferin dealkylation, luminescence, p450-cyp2d6; series mostly up to 57.1 µM.
As for `CC1CCN(C(=O)C2CCN(S(=O)(=O)c3cccc4nonc34)CC2)CC1`, the AC50 entry was “inactive”.
Regarding `O=C(CN1C(=O)C2C3C=CC(C3)C2C1=O)Nc1ccc2c(c1)OCCO2` (centres undefined), the AC50 result is “inactive”.
Turning to `O=C(Cn1cnc2c(oc3ccccc32)c1=O)NCc1ccco1`, the AC50 entry was “inactive”.
Take `COc1ccccc1CNc1ccnc(-c2cccc(C#N)c2)n1`: the AC50 was 25.1 µM (active).
Turning to `Nc1ncnc2c([C@@H]3O[C@@H](CO)[C@H](O)[C@@H]3O)nsc12`, the activity, negative = inhibition is -0.815% [at 11.4 µM].
As to `CC(C)(C)NC[C@H](O)COc1cccc2[nH]c(=O)[nH]c12`, the AC50 entry is “inactive”.
In the case of `C/C(=N\O)c1ccc2[nH]ccc2c1`, the AC50 entry was “inactive”.
Take `CCOC(=O)c1oc2ccccc2c1NC(=O)c1ccc(S(=O)(=O)N(C)C)cc1`: the AC50 result was “inactive”.
`COc1cccc(-c2cncnc2-n2ccnc2)c1`: the AC50 was 12.6 µM (active).
Turning to `O=P(O)(CCP(=O)(O)c1ccccc1)c1ccccc1`, the activity, negative = inhibition was 0.684% [at 11.4 µM].
As to `CC(=O)NCCNc1ncncc1-c1ccccc1C`, the AC50 entry is “inactive”.
Regarding `Cc1oc(-c2cccs2)[n+]([O-])c1C`, the AC50 entry was “inactive”.
`O=c1oc2ccccc2cc1-c1csc(NN=C2CCCCC2)n1`: the half-maximal activity concentration (AC50) is 2.82 µM (active).
Turning to `COC(=O)C(NC(=O)c1ccccc1)=C1C=C(C)OC(C)=C1`, the AC50 result was “inactive”.
Still for that read-out and setting: for `CN(C)CCCc1c2ccccc2nc2ccc(Cl)cc12` the value was 1.58 µM (active); for `COC(=O)N1CCC2(CC1)CCN(c1cccc(-c3ccccc3)c1)CC2`, “inactive”.
The same measure, in the same setting: for `CCOC(=O)c1sc2nc3c(cc2c1N)COC(C)(CC)C3` (centres undefined) the value was “inactive”.
The same measure, in the same setting: for `CC(C)C[C@H](NC(=O)[C@@H](O)[C@@H](N)Cc1ccccc1)C(=O)O` the value was “inactive”.
Turning to `CN(C)Cc1ccccc1-c1cc(N(C)Cc2ccco2)ncn1`, the AC50 is 7.94 µM (active).
For `CC(C)(C)n1nc2c(c1NC(=O)c1ccc(S(=O)(=O)N3CCCCC3)cc1)CS(=O)C2` (centres undefined), the AC50 entry is “inactive”.
Regarding `CCOC(=O)c1c(C)[nH]c(C)c1C(=O)COC(=O)c1cccc(S(=O)(=O)N(CC)CC)c1`, the AC50 was 17.8 µM (active).
On to `CC(=NC1CCCCC1)c1ccccc1O`, for which the activity, negative = inhibition was -7.44% [at 11.4 µM].
On to `CC1(C)Cc2ccccc2C(NNC(=O)c2ccncc2)=N1`, for which the concentration at half-maximal activity (AC50) is 7.94 µM (active).
Take `O=Nc1c(-c2c(O)[nH]c3ccccc23)[nH]c2ccccc12`: the AC50 result is “inactive”.
In the case of `COCCNC(=O)c1ccc2c(c1)nc(C)n2-c1cc(OC)c(OC)c(OC)c1`, the AC50 result was “inactive”.
With `CCOC(=O)Nc1ccc2c(c1)N(C(=O)CCN1CCOCC1)c1ccccc1S2`, the AC50 result was “inactive”.
For the molecule `O=c1[nH]c(=S)c2[nH]c(=O)n(-c3ccccc3)c2[nH]1`, the activity, negative = inhibition was 7.71% [at 11.4 µM].
The same measure, in the same setting: under `Cc1cc(C2CCCCC2)n(O)c(=O)c1` stands 9.07% [at 25.6 µM].
With `COC(=O)c1c(-n2c(C)cc(C=O)c2C)sc2c1CCCC2`, the AC50 entry was “inactive”.
Turning to `COc1cccc([C@@H]2Oc3ccc(OC)cc3/C(=N/O[C@@H](C)c3cn([C@H]4COC[C@H]4O)nn3)[C@@H]2O)c1`, the activity, negative = inhibition is -18.2% [at 11.4 µM].
Consider `CCN1C(=O)C=CC1=O`, for which the AC50 entry is “inactive”.
For `Cc1cc2ccccn2c1C(=O)c1nc(N2CCOCC2)ncc1Cl`, the AC50 result is “inactive”.
On the same count and under the same terms, under `Cc1noc(C)c1C(=O)N1CCC[C@@]2(CCN(Cc3nccs3)C2)C1` stands “inactive”.
As to `O=C(Nc1ccc(Nc2ccc3c(c2)C(=O)c2ccccc2C3=O)c2c1C(=O)c1ccccc1C2=O)c1ccccc1`, the activity, negative = inhibition is -5.75% [at 11.4 µM].
`CNc1ccnc(-c2ccccc2C)n1`: the AC50 entry is “inactive”.
For the molecule `CC(C)OC(=O)C(C)(C)Oc1ccc(C(=O)c2ccc(Cl)cc2)cc1`, the AC50 result was “inactive”.
With `CCCC/C=C/C(NC(=O)c1ccc(C(F)(F)F)cc1)c1ccccc1` (centres undefined), the AC50 entry is “inactive”.
As for `CC(C)(C)n1nc(-c2ccc(Cl)cc2)c2c(N)ncnc21`, the AC50 entry was “inactive”.
For the molecule `COc1ccccc1CNc1ccnc(-c2ccc3c(c2)OCO3)n1`, the AC50 was 0.794 µM (active).
On the same count and under the same terms, for `Cc1nc(-n2[nH]c3c(c2=O)CCCC3)[nH]c(=O)c1Cc1ccccc1` the value was “inactive”.
Still for that read-out and setting: for `CCOC(=O)C(C)n1cnc2c(oc3ccccc32)c1=O` (centres undefined) the value was “inactive”; for `Cc1c2oc3c(C)ccc(C(=O)N[C@@H]4C(=O)N[C@@H](C(C)C)C(=O)N5CCC[C@@H]5C(=O)N(C)CC(=O)N(C)[C@@H](C(C)C)C(=O)O[C@H]4C)c3nc-2c(C(=O)N[C@@H]2C(=O)N[C@@H](C(C)C)C(=O)N3CCC[C@@H]3C(=O)N(C)CC(=O)N(C)[C@@H](C(C)C)C(=O)O[C@H]2C)c(N)c1=O` (I: [aThr]V[dP][Sar][NMeV] / II: [aThr]V[dP][Sar][NMeV]; ester I:1-I:C, II:1-II:C; linker I:N-II:N via Actinocin(9to1)), “inactive”; for `Cc1ccc(CSc2nnc(C(F)(F)F)n2Cc2ccc(F)cc2)cc1`, “inactive”.
Still for that read-out and setting: for `Cc1cc(C)n(-c2nc(NC(C)C)nc(NC(C)C)n2)n1` the value was “inactive”; for `CN(C)c1ccc(-c2nc(N3CCNCC3)c3ccccc3n2)cc1`, 12.6 µM (active); for `O=[N+]([O-])c1cc(F)c(N2CCOCC2)cc1N1CCCCC1`, 10 µM (active).
Consider `CCOc1c(OC(C)=O)ccc(/C=C/c2ccc3cccc(OC(C)=O)c3n2)c1[N+](=O)[O-]`, for which the concentration at half-maximal activity (AC50) is 10 µM (active).
For the molecule `Cc1cc(C)nc(NC(=O)CCCC(=O)O)c1`, the AC50 result was “inactive”.
For the molecule `O=C(Cc1ccccc1)Nc1ccccc1N1CCOCC1`, the AC50 result was “inactive”.
As for `COc1ccc(C[C@@](C)(N)C(=O)O)cc1OC`, the AC50 entry is “inactive”.
For `CCOC(=O)c1ccc(NC(=O)C2(c3ccc(OC)cc3)CCOCC2)cc1`, the AC50 entry is “inactive”.
Take `COC(=O)c1ccc(NC(=O)Cn2nc(-c3ccncc3)nc2SCC(=O)Nc2nccs2)cc1`: the AC50 is 10 µM (active).
The same measure, in the same setting: under `CN(C)Cc1ccccc1-c1nc(NCc2ccccc2)c2ccccc2n1` stands 20 µM (active); under `NCCCCCc1nnc(SCc2ccc(Cl)cc2Cl)o1`, 1.41 µM (active); under `CCNC(=O)CSc1nnc(C2CC2)n1-c1ccccc1`, “inactive”.
With `CC1(C)S[C@@H]2[C@H](NC(=O)[C@@H](N)c3ccc(O)cc3)C(=O)N2[C@H]1C(=O)O`, the AC50 result is “inactive”.
`O=C(O)[C@@H]1[C@H](C(=O)O)[C@H]2C(=O)C=C[C@H]1N2Cc1ccccc1`: the activity, negative = inhibition is 3.08% [at 11.4 µM].
For the molecule `CCOC(=O)c1cnc(-c2ccccc2)nc1Oc1cccc(Cl)c1`, the AC50 result is “inactive”.
Consider `Cc1ccccc1CS(=O)(=O)Cc1ccc(C(=O)NCc2cccnc2)o1`, for which the AC50 is 10 µM (active).
For the molecule `Cc1ccc(Oc2nnc(-c3ccccc3)cc2C#N)cc1`, the AC50 result was “inactive”.
Turning to `Cc1ccc(-n2nc3ccc(NC(=O)c4ccc5c(c4)OCO5)cc3n2)cc1`, the AC50 entry is “inactive”.
On to `COc1ccc(-n2c(=O)c(-c3ccc(F)cc3)nc3cnc(OC)nc32)cc1`, for which the AC50 entry is “inactive”.
Consider `NNS(=O)(=O)c1cc(C(=O)O)cc(C(=O)O)c1`, for which the activity, negative = inhibition was 5.99% [at 11.4 µM].
For `CCNc1ncc2nc(-c3ccc(OC)cc3)c(=O)n(Cc3cccc(OC)c3)c2n1`, the AC50 result is “inactive”.
Regarding `COc1cc2c(C(=O)N3CCN(C)CC3)c(C)n(-c3ccccc3)c2cc1Br`, the AC50 entry is “inactive”.
`Cn1cccc1C(=O)N1CCC[C@@]2(CCN(Cc3ccccc3)C2)C1`: the AC50 was 2 µM (active).
As for `Cc1nn(-c2ccc(F)cc2)c(C)c1NS(=O)(=O)c1ccc2ccccc2c1`, the half-maximal activity concentration (AC50) was 11.2 µM (active).
Consider `CCN(CC)C(=O)c1cc2cc([N+](=O)[O-])ccc2s1`, for which the AC50 entry was “inactive”.
Same read-out and setting: for `FC(F)(F)c1nnc2c(Sc3ccc(Cl)cc3)nc3ccccc3n12` the value was “inactive”; for `c1csc(CNc2cc(-c3ccoc3)ncn2)c1`, 15.8 µM (active).
`COc1ccc(C(=O)N2CCC3(CCN(C)CC3)CC2)cc1`: the AC50 result was “inactive”.
On to `O=C(O)CN=C1NC2(CCCC2)Cc2ccccc21`, for which the AC50 entry is “inactive”.
In the case of `O=C(c1cc(C(F)(F)F)cc(C(F)(F)F)c1)N1CCC2(CC1)CN(Cc1ccncc1)C2`, the AC50 entry is “inactive”.
Take `CCCCCCN(CCCCCC)C(=O)Cc1c(-c2ccc(Cl)cc2)[nH]c2ccc(Cl)cc12`: the AC50 entry is “inactive”.
`Cc1n[nH]c(C)c1S(=O)(=O)N1CCC(C(=O)O)CC1`: the AC50 entry is “inactive”.
On to `COCCN1C(=O)C(=O)/C(=C(/O)c2cccc(OC)c2)C1c1ccc(C)o1` (centres undefined), for which the AC50 result was “inactive”.
With `COCC(=O)N1CCC2(CCN(Cc3ccccc3OC)CC2)CC1`, the AC50 is 15.8 µM (active).
For `CN1CCC(=NNC(=O)CSCc2ccccc2)CC1`, the AC50 result was “inactive”.
Turning to `COc1ccc([C@@H](Nc2ccccn2)c2cc(C(C)(C)C)cc(C(C)(C)C)c2O)cc1`, the activity, negative = inhibition is -16.7% [at 11.4 µM].
On to `Cc1ccc(-n2c3c(c(=O)[nH]c2=O)C(C(F)(F)F)(C(F)(F)F)NC(=O)N3)cc1`, for which the AC50 result was “inactive”.
In the case of `Cc1cccc(Cc2c(C)nc3nc(SCC(=O)NCc4ccco4)nn3c2C)c1`, the AC50 result is “inactive”.
Consider `CCCCNc1ccc(C(=O)OCCOCCOCCOCCOCCOCCOCCOCCOCCOC)cc1`, for which the activity, negative = inhibition is -0.114% [at 25.6 µM].
On to `COc1ccc2[nH]cc(CCNc3ncncc3-c3ccccc3CN(C)C)c2c1`, for which the half-maximal activity concentration (AC50) was 10 µM (active).
As to `CCCCOc1cc(C[C@@H]2CNC(=O)N2)ccc1OC`, the AC50 result is “inactive”.
For the molecule `COC(=O)[C@@H]1[C@@H]2C[C@H]3c4[nH]c5cc(OC)ccc5c4CCN3C[C@@H]2C[C@H](OC(=O)c2cc(OC)c(OC)c(OC)c2)[C@H]1OC`, the AC50 result was “inactive”.
In the case of `NCCCCCC(=O)O`, the AC50 result is “inactive”.
Take `N#CCCn1c(=O)c(-c2ccc(F)cc2)nc2cnc(OCc3ccccc3)nc21`: the AC50 entry was “inactive”.
Take `c1ccc(/C(=N/Nc2nc3ccccc3s2)c2ccccn2)cc1`: the activity, negative = inhibition is -1.95% [at 11.4 µM].
As to `N#CC1(Nc2ccc(-c3ccc(NC4(C#N)CCCC4)cc3)cc2)CCCC1`, the activity, negative = inhibition was 8.6% [at 11.4 µM].

By AC50 is commonly meant the midpoint of the concentration-response curve, whichever way the signal moves.
